Assay outcomes: PubChem BioAssay, National Center for Advancing Translational Sciences (NCATS)
Rows were chosen to be rich in hits. Some 6.5% of all compounds tested hit in one or more screens of this group.
MARV entry inh: inhibitors of Marburg virus binding or cell entry. AID 540276. Potency, µM (titrated, usually from 37.8 µM), inactives show top-dose activity change, negative = inhibition, usual class: inhibitors. Marburg virus pseudotyped entry inhibition, cell reporter. 300,000 tested, 1.8% active; calls by dose curve; tested in HEK293 cells; further: potency means the concentration at half of the fitted maximal effect
LASV entry inh: inhibitors of Lassa virus binding or cell entry; Lassa virus pseudotype entry inhibition, cell reporter; Potency, µM (series often up to 37.9 µM), without a hit: at the highest dose activity change, negative = inhibition, usual class: inhibitors; 300,000 tested, 1.2% active; AID 540256; calls by dose curve; tested in HEK293 cells; further: potency means the concentration at half of the fitted maximal effect; nearly all actives have a fitted effect of over 50% in size
Vaccinia mCherry: vaccinia inhibition (mCherry reporter). Vaccinia virus mCherry reporter infection, fluorescence. Potency, µM (series often up to 36.5 µM), without a hit: at the highest dose activity change, negative = inhibition, usual class: inhibitors. 310,000 tested, 0.63% active; calls by dose curve; tested in A549 cells; further: potency means the concentration at half of the fitted maximal effect; nearly all actives have a fitted effect of over 35% in size
FMDV inh: blocks foot and mouth disease virus. 410,000 tested, 1.2% active. Potency, µM (titrated, usually from 57.9 µM), without a hit: top-dose activity change, negative = inhibition, usual class: inhibitors. FMDV antiviral cell-based qHTS. AID 1159524; calls by dose curve; tested in HEK293T cells; further: read-out not given here; potency means the concentration at half of the fitted maximal effect; nearly all actives have a fitted effect of over 45% in size
VACV Venus inh: vaccinia inhibition (Venus reporter). Vaccinia virus Venus reporter expression, fluorescence. Potency, µM (doses to about 36.5 µM), for inactives: top-dose activity change, negative = inhibition, actives largely listed as inhibitors. 330,000 tested, 0.46% active. AID 720580; calls by dose curve; tested in A549 cells; further: potency means the concentration at half of the fitted maximal effect; nearly all actives have a fitted effect of over 30% in size
HCMV inh: blocks human cytomegalovirus replication. HFF cells, HCMV-luciferase reporter, 72 h; stronger effect = lower value. activity change, negative = inhibition, % at 57.5 µM. 410,000 tested, 4.5% active; in the data active means activity change below about -60%; inconclusive means no clear call, values can overlap the other calls; inactive means above about -39%
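Compounds were evaluated in HFFs infected with an HCMV luciferase reporter virus (MOI 1 PFU/cell). Luciferase in lysates collected 72 h post infection served as the replication measure.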
Numbers without * were called inactive; i = inactive; ? = inconclusive; nt = no result given; [ ] = remark or other dose. On the % scale 0 is the no-effect control and ±100 the full control effect.

SMILES | MARV entry inh | LASV entry inh | Vaccinia mCherry | FMDV inh | VACV Venus inh | HCMV inh
Cc1cc[n+](C(C)C(=O)c2ccc(Cl)cc2)cc1 (centres undefined) | ? | 6% | -19% | -20% | -12% | -24
CCc1ccc(OCCn2c(C3CC(=O)N(Cc4ccc(F)cc4)C3)nc3ccccc32)cc1 (centres undefined) | ? | -21%[46.1 µM] | ? | -41% | 11µM* | -105*
O=C(N/N=C/c1cn(Cc2ccccc2)c2ccccc12)c1cccnc1 | 4.5µM* | ? | -18% | -23% | -23% | -27
O=C(CSc1nnnn1C1CC1)N1CCN(Cc2ccccc2F)CC1 | nt | nt | nt | -12% | nt | -69*
O=C(NNc1c(Cl)cccc1Cl)c1c(F)cccc1Cl | -3%[46.1 µM] | 1%[46.1 µM] | -3% | -22% | -7% | -7
COc1cc(N(C)C)c([N+](=O)[O-])cc1C(=O)N1CCOCC1 | 18%[46.1 µM] | -1% | 9% | -13% | -1% | 0
CC1(C(=O)O)C2CCC(O2)C1(C)C(=O)O (centres undefined) | 4.1µM* | 3.3µM* | nt | nt | nt | nt
Cn1cc([N+](=O)[O-])c(C(=O)Nc2nc(-c3ccc(Cl)cc3)cs2)n1 | ? | ? | nt | ? | 11µM* | -96*
CC(C)c1ccc(NC(=O)C(c2ccc3c(c2)OCO3)N2CCCCC2)cc1 (centres undefined) | nt | nt | -7% | -2% | -13% | -5
COc1ccc(CCN(C)Cc2ccc(OCc3ccccc3)c(OC)c2)cc1OC | ? | -10% | i | 4% | -18% | -8
COc1cccc(CNc2nc(NCc3ccccc3)nc3ccsc23)c1 | nt | nt | 0% | ? | -24% | -102*
O=C(CCn1cnc(-c2ccccc2)c1-c1ccccc1)N/N=C/c1ccccc1O | ? | 23µM* | nt | -7% | nt | ?
N#Cc1c(C(F)(F)F)cc(-c2cccs2)nc1SCC(=O)Nc1cccc(Cl)c1 | 20%[46.1 µM] | 4%[46.1 µM] | -18% | 1% | -20% | -22
N=c1sccn1CC(=O)Nc1ccccc1Sc1ccccc1 | ? | ? | -11% | -28% | -16% | -62*
Cc1ccc(-n2ncc(C(=O)Nc3cc(Cl)ccc3Cl)c2C2CCNCC2)cc1 | ? | ? | -5% | 0% | -21% | -87*
CCc1c(O)nc(SCC(=O)N2CCc3cc(OC)c(OC)cc3[C@@H]2C)[nH]c1=O | nt | nt | -4% | -10% | 7% | 0
COc1cc(CNc2ccc(O)cc2)cc(Br)c1OCc1ccccc1F | ? | ? | -2% | ? | -1% | nt
CCn1c(-c2ccccc2F)nc2cc(NC(C)=O)cc(C(=O)N(C)Cc3cn(C)nc3C)c21 | nt | nt | 2% | -10% | -7% | nt
COc1ccccc1N1CCN(C(=O)CCCN2C(=O)c3cccc4cccc(c34)C2=O)CC1 | ? | -15% | 11µM* | ? | -27% | 8
Cc1ccc(CNC(=O)CS(=O)(=O)Cc2nc(-c3ccccc3C)oc2C)cc1 | 13%[46.1 µM] | -21%[46.1 µM] | -10% | -10% | 4% | -61*
O=C1/C(=C/c2cccs2)N=C(c2cccs2)N1Nc1ccccc1 | ? | 1% | nt | -8% | -17% | ?
Cc1cccc(OC(=O)Cn2c(C(F)(F)F)nc3ccccc32)c1 | ? | 9% | -8% | -8% | -3% | 24
CCc1nc(C(N)=O)c2[nH]c(=O)n(-c3ccc(OC)cc3OC)c2n1 | nt | nt | nt | 0% | nt | nt
O=C(/C=C/c1ccc2ccccc2n1)N1CCN(S(=O)(=O)c2ccc(F)cc2)CC1 | nt | nt | nt | ? | nt | -80*
C[C@H]1CN([C@@H](C)CO)C(=O)c2cccc(NC(=O)Nc3ccc(C(F)(F)F)cc3)c2O[C@@H]1CN(C)Cc1ccc(Cl)c(Cl)c1 | nt | nt | ? | ? | ? | -26
CCN(CC)S(=O)(=O)c1ccc2c(c1)N(CC(=O)NCCCN1CCN(c3cc(C)ccc3C)CC1)C(=O)CO2 | nt | ? | ? | 0% | -22% | -99*
CC[N+](C)(CC)CCC/C(=N/O)C(O)(c1ccccc1)c1ccccc1 | -17%[46.1 µM] | 1% | i | 7% | 0% | -65*
C=CCOC(=O)c1[nH]c2c(c1C)C(=O)CC(c1ccco1)C2 (centres undefined) | nt | nt | ? | 6% | -22% | nt
O=C(Nc1nc2cc3c(cc2s1)OCCO3)c1ccco1 | 0.79µM* | 0.79µM* | ? | ? | ? | -92*
